Bioassay records deposited in PubChem by Broad Institute.
An excerpt weighted towards active compounds, which were near 4% of everything screened.
C2C12 statin: suppressors of simvastatin-induced myotoxicity in C2C12 myotubes; rescue of ATP level, % at 7.49 µM; actives 0.78% (n = 330,000); ATP luminescence, 48 h; scaled: DMSO 0, geranylgeraniol control 100;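 active = mean ATP rescue above about 67%, or every replicate alone reaching that limit, limit read from the data, passing the limit was not always enough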;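 note: myotubes were challenged with 10 µM simvastatin during compound exposure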
MITF act: MITF TRPM1 promoter activation in melanoma cells | SK-MEL-5 TRPM1-promoter luciferase, 24 h; % of positive control, neutral wells = 0 | activation, % at 12.5 µM | actives 0.75% (n = 300,000);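 active = mean activation of at least 80% with every replicate also reaching 80%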;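 note: 0% = neutral control wells and 100% = parthenolide positive control wells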
LMP1 NFkB inh: Epstein-Barr LMP1 NF-kappaB reporter inhibition; actives 0.69% (n = 350,000); LMP1-induced NF-kappaB luciferase reporter cells, luminescence; inhibition, % at 12.5 µM; in the data active = inhibition above about 41%;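 note: 0% = neutral control wells and 100% = reference inhibitor control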
MITF TRPM1 inh: reduces MITF-dependent TRPM1 promoter luciferase signal. actives 0.83% (n = 330,000). AID 488899. inhibition, % at 12.5 µM. SK-MEL-5 TRPM1 promoter luciferase, 24 h;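 active = mean inhibition across replicates of 60% or more, whatever share of single replicates reaches that level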
Wnt bcat act: activates Wnt/beta-catenin signaling in a reporter cell assay; activator, plate reader; activation, % at 9.35 µM; actives 1.2% (n = 300,000); AID 743398; in the data active = activation above about 30%, passing the limit was not always enough;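 note: 0% = neutral control wells and 100% = positive control wells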
esBAF inh: inhibitors of esBAF chromatin remodeling in mouse ES cells. actives 2% (n = 350,000). AID 602393. Bmi1-luciferase knock-in reporter, 24 h; 100% = twice the neutral-well signal. reporter increase, % at 12.5 µM; in the data active = activation above about 40%;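 note: 0% = median of the plate's neutral control wells and 100% = double that signal; a rise in the Bmi1 reporter signal indicates esBAF inhibition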
An asterisk follows results filed as active.

Screening O=C(O)c1ccc(Nc2nc(-c3ccccc3)cs2)cc1 returned MITF act 55, LMP1 NFkB inh -27 and MITF TRPM1 inh -45.
`CC(CNC1CCCCC1)OC(=O)c1ccccc1` (stereo not drawn) gave C2C12 statin 16, MITF act -3, LMP1 NFkB inh 62*, MITF TRPM1 inh 4, Wnt bcat act -3 and esBAF inh 3.
Cc1csc2nc(CSc3nc4ccccc4o3)c(Br)n12 was read as MITF act 91*, LMP1 NFkB inh -9 and MITF TRPM1 inh -96.
COc1ccc(-n2nc3c(N4CCC(C(=O)NC5CCCCC5)CC4)nnc(C)c3c2C)cc1 was read as C2C12 statin -9, MITF act -47, LMP1 NFkB inh 1, MITF TRPM1 inh 51 and esBAF inh 1.
Screening CCc1nnc(NC(=O)[C@@H](NC(=O)c2ccc(OC)cc2)C(C)C)s1 returned MITF act -1, LMP1 NFkB inh -11, MITF TRPM1 inh -4 and Wnt bcat act 2.
Screening Cc1cccc(CSC(Nc2ccc(F)cc2)=C(C#N)C#N)c1 returned MITF act -15, LMP1 NFkB inh 6 and MITF TRPM1 inh 16.
For Cc1cc(NC(=O)c2ccc(N3CCCC3)c([N+](=O)[O-])c2)no1 the results were MITF act 0, LMP1 NFkB inh 0, MITF TRPM1 inh -3 and Wnt bcat act 16.
`Cc1nnc(SCC(=O)N2CCC(Cc3ccccc3)CC2)n(N)c1=O` gave C2C12 statin 8, MITF act 1, LMP1 NFkB inh -5, MITF TRPM1 inh 1 and esBAF inh 0.
For Cc1ccc(NC(=O)CCn2cnc3cc(C)c(C)cc32)cc1 the results were C2C12 statin 15, MITF act 9, LMP1 NFkB inh 4, MITF TRPM1 inh -8, Wnt bcat act -1 and esBAF inh 0.
Screening CSc1nc2cc3c(cc2n1C(=O)c1ccc(C)cc1)OCCO3 returned C2C12 statin 9, MITF act 8, LMP1 NFkB inh 44*, MITF TRPM1 inh -5 and esBAF inh 4.
`Cc1ccc(/C=N/NC(=O)c2cccs2)cc1[N+](=O)[O-]` gave MITF act 117*, LMP1 NFkB inh -15, MITF TRPM1 inh -106 and Wnt bcat act 40*.
Screening O=C(Nc1cccc2ccccc12)N1CC=C(c2ccccc2)CC1 returned C2C12 statin 6, MITF act -8, LMP1 NFkB inh 15, MITF TRPM1 inh 11 and esBAF inh 6.
For CN(Cc1ccccn1)C(=O)c1ccc2nc(Cc3cccc(Cl)c3)oc2c1 the results were MITF act 16, LMP1 NFkB inh -3, MITF TRPM1 inh -12 and Wnt bcat act 0.
For COc1ccccc1NC(=O)Nc1nnc(CC(=O)Nc2ccccc2)s1 the results were Wnt bcat act -2.
For C=C1CCN(c2ccc(C(=O)NCc3ccc(C)cc3)cc2[N+](=O)[O-])CC1 the results were C2C12 statin 120*, MITF act 11, LMP1 NFkB inh -5, MITF TRPM1 inh -12, Wnt bcat act -3 and esBAF inh 14.
CCCCOC(=O)Nc1ccc(C(N)=O)cc1 was read as C2C12 statin -12, MITF act 48, LMP1 NFkB inh -20, MITF TRPM1 inh -45 and esBAF inh inconclusive.
CCOc1[nH]n(-c2ccc(Cl)cc2)c(=O)c1C=Nc1ccc(OC)cc1 was read as C2C12 statin -7, MITF act 8, LMP1 NFkB inh 37, MITF TRPM1 inh -5, Wnt bcat act -3 and esBAF inh 9.
Cc1ccc(OCCn2nc3ccccc3n2)c(C)c1 was read as C2C12 statin 5, LMP1 NFkB inh -7, MITF TRPM1 inh -58, Wnt bcat act 26 and esBAF inh 55*.
For CN(c1ccc(C(=O)NCCSC(C)(C)C)cc1)S(=O)(=O)c1ccccc1 the results were C2C12 statin 7, MITF act 7, LMP1 NFkB inh -4, MITF TRPM1 inh -5, Wnt bcat act 44* and esBAF inh 0.
